ALR H2O2 inh = inhibitors of human sulfhydryl oxidase ALR | P55789 | purified ALR, DTT oxidation, H2O2 HRP-luminol luminescence | inhibition, % (no concentration beside the values) | 290,000 compounds, 3.8% hits | AID 485317;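 active = mean replicate inhibition above about 79%, with every replicate also reaching it, limit read from the data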
Target sequence (P55789 whole entry, looked up): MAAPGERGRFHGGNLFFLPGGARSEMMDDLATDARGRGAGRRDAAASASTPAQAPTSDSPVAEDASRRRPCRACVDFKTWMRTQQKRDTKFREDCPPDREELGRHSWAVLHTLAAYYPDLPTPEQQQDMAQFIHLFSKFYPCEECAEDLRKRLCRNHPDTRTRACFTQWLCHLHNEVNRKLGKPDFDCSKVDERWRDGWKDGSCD
VLA-4 inh = inhibition in a human VLA-4 binding assay; inhibition, % (about 7 µM as worked out from the volumes in the protocol); 330,000 compounds, 0.2% hits; VLA-4 expressing cells, ligand binding flow cytometry; AID 2557; in the data active = inhibition above about 50%
A1 inh = inhibitors of the anti-apoptotic protein A1, read as caspase activation | 330,000 compounds, 0.066% hits | caspase activation, % (no concentration beside the values) | MEF A1-2A-BIM cells, Caspase-Glo 3/7 luminescence, 3 h; percent of clofoctol response, vehicle zero;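 active = over half of replicate activation scores above 10%, or exactly half above 10 with the replicate mean above 10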
SUMO Mot1 rescue = inhibitors of SUMOylation pathway: yeast Mot1-301 growth rescue | S. cerevisiae Mot1-301 growth rescue, ATP luminescence, 38.5C; percent above DMSO median, 100 means doubled | growth rescue, % at 18.8 µM | 320,000 compounds, 1% hits | AID 2716;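 active = every valid replicate shows activation above 250% relative to neutral control wells; inactive = the rest, any valid replicate at or below 250%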;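 note: OY570 slx delta 5 strain wells were the positive control but not used for scaling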
AHR activator = human AHR activation; activation, % at 5 µM; 320,000 compounds, 2.5% hits; P35869; AHR-responsive luciferase reporter cells, luminescence; AID 2796; in the data active = activation above about 47%;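 note: 0% = vehicle wells and 100% = reference agonist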
Efflux pump inh = antifungal efflux pump inhibition, Nile Red retention | S. cerevisiae Candida pump triplex | inhibition, % at 10 µM | 330,000 compounds, 0.44% hits | AID 485275;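 active = plate passing quality check with inhibition over a set limit, or well fluorescence over plate mean plus 4 SD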;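 note: Nile Red retained in pooled yeast measured as flow cytometry median fluorescence; 0% = buffer negative control and 100% = Enniatin B positive control; higher means more Nile Red kept so more efflux inhibition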
An asterisk follows results filed as active; . = not tested or not shown. This is a sample that favours compounds with a hit; in the whole collection about 7.2% have one here.

SMILES | ALR H2O2 inh | VLA-4 inh | A1 inh | SUMO Mot1 rescue | AHR activator | Efflux pump inh
Cc1sc2nc(SCC(=O)Nc3ccc(S(N)(=O)=O)cc3)[nH]c(=O)c2c1C | -12.1 | 2.6 | 0.8 | 36.7 | 3.9 | -0.1
CCOCC(=O)Nc1nc2ccc(C)cc2s1 | 97.3* | -3.1 | -5.5 | 7.8 | -3.7 | -0.1
CC(C)n1cnnc1SCC(=O)NCC(=O)Nc1ccc(F)cc1 | -2.5 | 6.7 | -0.6 | -11.9 | 0.8 | 0.1
CC1CCCN(C(=O)c2nn(C)c3c2CS(=O)(=O)c2ccccc2-3)C1 (centres undefined) | -12.3 | 31.4 | -1.0 | -0.3 | -0.9 | 0.0
CCN(Cc1ccccc1)S(=O)(=O)c1ccc(C(=O)N2CCN(c3nc4ccccc4s3)CC2)cc1 | -11.0 | 2.9 | 0.4 | 3.9 | 3.8 | -0.3
CCc1nc(SCc2ccc(F)cc2)[nH]c(=O)c1C#N | 98.2* | -3.0 | 0.0 | -14.5 | 3.6 | 0.0
CCn1c(CC(=O)Nc2ccc(C)cc2)nnc1SCC(=O)N1CCN(c2ccccc2)CC1 | 88.7* | 30.4 | 0.2 | 7.7 | 0.9 | 0.0
CCC1CCCCN1C(=O)c1ccc2c(c1)C(=O)N(c1ccc(C)cc1)C2=O (centres undefined) | -0.7 | -1.2 | -1.0 | 276.8 | 3.9 | 0.2
CC(C)C(NC(=O)CSCc1ccc([N+](=O)[O-])cc1)C(C)C | 98.4* | -11.6 | 1.3 | 12.3 | -0.3 | 0.1
CCCOc1ccccc1NC(=O)c1ccc([N+](=O)[O-])cc1 | 7.8 | 21.7 | 0.6 | -10.8 | 64.3* | 0.1
NC(=O)c1ccccc1NC(=O)C(c1ccccc1)c1ccccc1 | -1.1 | 1.3 | -0.3 | 113.3 | -2.4 | 0.2
COc1nc(N/N=C/c2ccc(C)cc2)nc(N2CCCCC2)n1 | 4.7 | 14.4 | -0.4 | 14.2 | 8.0 | 0.1
CCOC(=O)CNC(=O)CSc1nc(Cc2cccs2)nc2ccccc12 | 78.7* | -22.8 | -0.2 | -5.4 | 14.7 | -0.1
O=C1N=C(N2CCCCC2)S/C1=C\c1ccc(Cl)cc1 | . | -3.2 | -0.5 | -1.1 | 30.3 | 0.2
CN(c1cccc(NC(=O)Nc2cccc(Cl)c2)c1)S(C)(=O)=O | 1.3 | 7.2 | -2.6 | 45.4 | 76.8* | 0.2
Cc1ccc(N2CCN(C(=S)c3ccc(N(C)C)cc3)CC2)cc1 | 17.6 | -20.2 | -0.8 | 7.6 | 0.3 | 0.0
CCOc1ccc(N(CC(=O)NC2CC2)S(=O)(=O)c2ccc(C)cc2)cc1 | 1.2 | 3.6 | 0.5 | -5.1 | 0.3 | 0.4
COc1cc([N+](=O)[O-])ccc1NC(=O)NCc1ccco1 | . | -0.4 | 0.5 | . | -5.2 | 0.0
O=C(N/N=C/c1ccc2c(c1)OCO2)c1ccc(COc2cccc3cccnc23)cc1 | -4.8 | -9.7 | -0.7 | 17.8 | 21.2 | -0.2
Cc1cccc(NC(=O)c2cc([N+](=O)[O-])ccc2Cl)c1O | . | 6.2 | 0.3 | -8.3 | 48.4* | -0.5
COc1cc2nc(CN3CCN(S(=O)(=O)c4ccc(Br)cc4)CC3)[nH]c(=O)c2cc1OC | -2.1 | -13.3 | -0.3 | -12.9 | 0.1 | 0.0
CC(=O)c1c(CC(=O)O)[nH]n(-c2nc3ccccc3s2)c1=O | 97.1* | 1.5 | -6.7 | -32.8 | 7.7 | 0.0
O=C(NNC(=S)NC(=O)c1ccccc1Cl)c1cccc([N+](=O)[O-])c1 | 96.7* | -11.1 | -0.8 | -10.0 | -0.5 | 0.1
COc1cccc(CNC(=O)CCC2CCCN(C(=O)c3cc(C4CC4)[nH]n3)C2)c1 (centres undefined) | -8.3 | 11.8 | -2.4 | -15.1 | 7.5 | 0.2
Cc1[nH]nc(N)c1N=Nc1ccc(Br)cc1 | -1.3 | 0.0 | -1.5 | 20.5 | 67.9* | 0.3
SMILES | ALR H2O2 inh | VLA-4 inh | A1 inh | SUMO Mot1 rescue | AHR activator | Efflux pump inh
CCN(CC)c1ccc(NC(=O)c2c(OC)cccc2OC)c(C)c1 | 98.9* | 26.1 | -5.0 | -2.1 | 9.1 | 0.0
CCn1cnc2cc(NS(=O)(=O)c3ccc(C)cc3)ccc21 | -0.6 | 39.0 | -0.2 | -1.5 | 1.3 | -0.1
CCOc1ccc(-n2c(=O)c3sccc3n(Cc3cccc([N+](=O)[O-])c3)c2=O)cc1 | 0.8 | 4.1 | -0.4 | 9.4 | -0.6 | 0.0
O=[N+]([O-])c1ccccc1N/N=C/c1c[nH]c2ccccc12 | 5.1 | -5.0 | 0.0 | 9.5 | 73.4* | -0.1
Cc1ccc(SCC(=O)Nc2ccc(S(=O)(=O)Nc3nccs3)cc2)cc1 | -2.6 | 3.9 | -0.6 | 57.8 | 3.8 | 0.3
CCc1nc(SCc2cccnc2)[nH]c(=O)c1C | 99.2* | -0.9 | 0.4 | 245.0 | 6.4 | 0.0
O=C(CN1C(=O)NC(Cc2c[nH]c3ccccc23)C1=O)Nc1ccc(F)cc1F (centres undefined) | -1.3 | -3.2 | 1.0 | 19.9 | 2.9 | -0.1

High-throughput results from PubChem.
